Results as given in PubChem BioAssay (NCATS).
Inconclusive results are not listed. Where a call stands in place of a potency, no number is given. Calls of active or inactive are those of the source. Calls follow the shape of the dose curve; as a rule, active = well fitted curve in the direction sought with a large enough effect; inconclusive = small, poorly fitted or top-dose-only effect, or another doubt; inactive = no such curve, though single readings can be large; an effect the other way counts as inactive or inconclusive.

Assays:
[1] = molecular target: Aldehyde dehydrogenase, mitochondrial (Homo sapiens) (UniProt P05091); experiment: qHTS for Inhibitors of the Aldehyde Dehydrogenase Family (ALDH2) Primary screen (AID 2061308); conditions: ALDH2 enzyme inhibition qHTS, 1536-well; series mostly up to 56 µM; also: nearly all actives have a fitted effect of over 55% in size
[2] = molecular target: Retinaldehyde dehydrogenase 3 (Homo sapiens) (UniProt P47895); experiment: qHTS for Inhibitors of the Aldehyde Dehydrogenase Family (ALDH1A3) Primary screen (AID 2061315); conditions: ALDH inhibition qHTS; series mostly up to 56 µM

For `COc1cccc(CNc2ccc(S(=O)(=O)Nc3cccc(N4CCNCC4)c3)cc2)c1O`, which Potency [1] is on record?
The Potency was “inactive”.

What about the Potency [2] of the same molecule?
The Potency was “inactive”.

For `CCOc1ccc(CCNC(=O)c2cc3sccc3n2CCN2CCN(C)CC2)cc1OCC`, which Potency [1] is on record?
Its Potency is “inactive”.

And the Potency [2]?
The Potency was “inactive”.

For `O=c1c2ccccc2nc2sc(Nc3cccc(N4CCN5CCCCC5C4)c3)nn12` (stereo not drawn), which Potency [1] is on record?
Its Potency is “inactive”.

And the Potency [2]?
Its Potency is “inactive”.

For `Cc1cnc(-c2ccccc2C2COC2)nc1NCc1ccc(-c2cccnc2)cc1`, which Potency [1] is on record?
The Potency was “inactive”.

And the Potency [2]?
Its Potency is “inactive”.

For `O=C(Cc1nnc(-c2nc3ccccc3[nH]2)o1)Nc1cc(C(F)(F)F)ccc1Cl`, which Potency [1] is on record?
The Potency was “inactive”.

And the Potency [2]?
Its Potency is “inactive”.

With `Cc1cccc(CNc2ccnc(-c3ccc(C(F)(F)F)cc3)n2)c1` as the molecule, how does the Potency [1] read?
The Potency was “inactive”.

What about the Potency [2] of the same molecule?
Its Potency is “inactive”.

For `CC(=O)Nc1ccc(CNc2ncnc3ccc(-c4c(C)noc4C)cc23)cc1`, which Potency [1] is on record?
Its Potency is “inactive”.

What about the Potency [2] of the same molecule?
The Potency was “inactive”.

How did the Potency [1] turn out when `Nc1ncnc2c1nc(N)n2[C@@H]1O[C@H](CO)[C@@H](O)[C@H]1O` was run?
The Potency was “inactive”.

What about the Potency [2] of the same molecule?
Its Potency is “inactive”.

`CC(=O)O[C@@H]1C(=O)O[C@@H]2[C@H]1OC(=O)[C@@H]2OC(C)=O` was tested. Which Potency [1] did it give?
The Potency was “inactive”.

And the Potency [2]?
Its Potency is “inactive”.

For `Cc1ccc2oc(NC3=NC(c4[nH]ncc4Cl)C4=C(CCCC4=O)N3)nc2c1` (stereo not drawn), which Potency [1] is on record?
The Potency was “inactive”.

What about the Potency [2] of the same molecule?
The Potency was “inactive”.

With `CC(C)(C)c1ccc(-n2cnc3cc(C(=O)N4CCCCC4)ccc32)cc1` as the molecule, how does the Potency [1] read?
Its Potency is “inactive”.

And the Potency [2]?
The Potency was “inactive”.

What does the source list for `N#Cc1ccc(-c2ccc(=O)n(CC(=O)NCCc3ccccc3)n2)cc1`?
Potency [1]: inactive; Potency [2]: inactive

With `COc1ccc(NC(=O)c2[nH]c(C)c(C(C)=O)c2C)cc1S(=O)(=O)Nc1cccc(C#N)c1` as the molecule, how does the Potency [1] read?
The Potency was “inactive”.

And the Potency [2]?
The Potency was “inactive”.

How did the Potency [1] turn out when `O=[S+]([O-])(c1ccc2c(c1)OCCO2)N1CCN([S+](=O)([O-])c2ccc(F)cc2Br)CC1` was run?
The Potency was “inactive”.

What about the Potency [2] of the same molecule?
Its Potency is “inactive”.
